# Biological target: Hexose transporter 1 (Plasmodium falciparum) (UniProt O97467)
# Assay: ST_JUDE_LEISH: Cytotoxicity at 2uM final concentration against transgenic Leishmania Mexicana promastigotes LmPfHT that are glucose transport deficient and complemented with the Plasmodium falciparum hexose transporter. Activity is measured by DNA content using SYBR green in vitro
# Format: functional
row,SMILES,inhibition [%]
1,COc1ccc2nccc([C@@H](O)CN3CCC(NCCOc4c(C)cccc4F)CC3)c2c1,3.49
2,CCCCN(CCCC)CCC(O)C(=Cc1ccc(Cl)cc1Cl)c1ccc(C(F)(F)F)cc1N (stereo not given),0.65
3,CCc1sc(N2CCC(C)CC2)nc1C(=O)Nc1ccc(F)cc1C(F)(F)F,3.34
4,CS(=O)(=O)c1cccc2sc(N3CCN(C(=O)c4ccc([N+](=O)[O-])o4)CC3)nc12,23.7
5,Cc1[nH]c2c(C)cccc2c1C1CCN(CCC2CCN(C(=O)/C=C/c3ccc(Cl)c(Cl)c3)CC2)CC1,3.13
6,OCC1CCN(Cc2ccc(-c3ccc(-c4nc5cc(C(F)(F)F)ccc5[nH]4)cc3)cc2)CC1,8.94
7,CCSc1ccccc1CON1C(=N)N=C(N)NC1(C)C,19.1
8,COc1cc2nc(N(C)Cc3cccc(I)c3)nc(N)c2cc1OC,7.24
9,O=C(NCc1ccco1)c1ccc(CN2CCN(C(c3ccccc3)c3ccccc3)CC2)cc1,6.41
10,Cc1ccc(O)cc1Nc1ccnc2cc(-c3csc(CN4CCN(C)CC4)n3)ccc12,5.93
11,CC(=O)c1c(Nc2c(C)cc(C)cc2C)oc(C)cc1=O,5.4
12,CC(C)C[C@H]1C(=O)N[C@H](C2Cc3ccccc3C2)C(=O)N1[C@@H](C(=O)Nc1ccccc1OCc1ccccc1)c1ccc(F)cc1F,-0.17
13,CCOC(=O)C(NC(=O)c1ccc([N+](=O)[O-])o1)C(C)C (stereo not given),-1.51
14,COc1ccc(C(=O)CCC(=O)N(Cc2ccc(-c3ccc(CNCCc4ccc(S(C)(=O)=O)cc4)cn3)cc2)Cc2ccc3c(c2)OCO3)cc1F,-0.05
15,CN(C)C(=O)c1ccc(CN(Cc2cccc(OC(C)(C)C)c2)Cc2ccc3c(c2)OCCO3)cc1,-0.56

# Reference: ChEMBL document CHEMBL3433997, “St. Jude Leishmania screening dataset” (2016)
